Each structure is given as a SMILES string. Values joined by “and” are separate entries in the source; they are usually repeats but may differ in a detail not shown here. Equal entries are not always repeated. About 83,000 compounds went through this panel and 20% of them were active in at least one assay; those are over-represented in the sample as a whole.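 Note: values are percent growth. 100 is the growth of untreated cells, values between 100 and 0 indicate rising inhibition; between -100 and 0 indicates cell death.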 Active and inactive are the calls of the source. How the source made its calls: active means growth percent below 10; inactive means the rest.

The test system of this assay is MDA-MB-468 breast. Nature of the assay: NCI-60 one-dose screen, 48 h (100 = growth as untreated, 0 = no growth, -100 = all killed). The conditions noted are these: 10 µM unless noted.
On to `O=S(=O)(NCCCNc1nccc(-c2[nH]c(-c3ccccc3)nc2-c2ccc(Cl)c(O)c2)n1)c1cccc(F)c1`, for which the growth was 50.9% (inactive).

`Cc1cc(C)c(O)c(C(=O)CC(Br)C(=O)O)c1` (stereo not given): the growth is 74.9% (inactive). With `COC(=O)CCC1=C(C)C(C)=N/C1=C\c1[nH]c(-c2ccc[nH]2)cc1OC`, the growth is 35% (inactive). The result for `COC(=O)c1ccc(C(C)C)cc1` reads 110% (inactive).

As to `CN(C)c1ccc2c(c1)OC(N)=C(C#N)C2c1ccc2c(c1)CCCN2C` (stereo not given), the growth was 20.6% (inactive). The result for `CO[C@H]1NC(=O)N(S(=O)(=O)c2ccc(Cl)cc2)[C@@H]1OC` reads 110% (inactive); that for `C/C(=N\Nc1ccc(Cl)cn1)c1ccccn1`, -41% (active); that for `O=C(CC12CC3CC(CC(C3)C1)C2)NCCOCCOCCNC(=O)c1cc2c(o1)C(=O)c1ccccc1C2=O`, -60.7% (active). The result for `O=C(N/N=C/c1ccccc1)N/N=C/c1ccccc1` reads 108% (inactive) and 96.4% (inactive); that for `CN1CCN(CCCOc2ccc3nc(Nc4ccc(Cl)c(C(F)(F)F)c4)ccc3c2)CC1`, 69.5% (inactive); that for `O=C(/C=C\c1ccc(O)cc1)c1ccccc1`, 97.4% (inactive). For `CCCc1cc(CCC)n2nc(N)nc2n1` the value was 95.8% (inactive); for `Nc1nc2c(c(-c3nc(N)nc4c3CCc3ccccc3-4)n1)CCc1ccccc1-2`, 112% (inactive).

As for `CCOC(=O)c1cc(CC)sc1NC(=O)CC(C)=O`, the growth was 57.2% (inactive). For `N#CC1=C(N)Oc2c(ccc3ccccc23)C1c1ccccc1` (stereo not given), the growth was 23.1% (inactive).

As to `CCc1nc2ccc(Cc3ccc(C(=O)NO)cc3)cc2c(=O)n1CCc1ccccc1`, the growth was -65.1% (active).

As for `CN1C(=O)c2cc(Cl)nc3c(NC(=O)c4cccc(Cl)c4)c(Cl)c(NC(=O)c4cccc(Cl)c4)c1c23`, the growth is -19.6% (active). As for `COc1ccc(C(=S)N2CCN(c3ccc(Cl)cc3)CC2)cc1`, the growth is 102% (inactive).

In the case of `Nc1nc(Nc2cc(Cl)cc(Cl)c2)nn1S(=O)(=O)c1ccc2ccccc2c1`, the growth was 66.3% (inactive). For `CSC1=Nc2c(c(C)c(-c3ccccc3)n2CCCN2CCCCC2)C2=NC(=O)C[C@H](C)N12`, the growth is -18.6% (active). With `NC(=O)Nc1ccc(-n2cnc3cc(-c4ccc(O)cc4)ccc32)cc1`, the growth is 129% (inactive). For `COC(=O)[C@]1(C)CCC[C@]2(C)c3ccc(C(C)C)cc3C(=O)[C@@H](Br)[C@@H]12`, the growth was 78.3% (inactive). For `CCCCn1c(=O)c(-c2cc(-c3ccc(Cl)cc3)nc(-c3ccc(Cl)cc3)c2)cc2cc(Cl)ccc21` the value was 108% (inactive). Turning to `O=C1CN(c2ccccc2)C(=O)C1C(=O)Nc1ccc(Cl)c(Cl)c1` (stereo not given), the growth is 19.2% [100 µM] (inactive). As to `COC(=O)/C(CCC=C(C)C)=C1\[C@@H](OC(C)=O)C[C@@]2(C)[C@H]1CC(=O)[C@H]1[C@@]3(C)CCC(N4CCCC4)[C@@H](C)[C@@H]3CC[C@@]12C` (stereo not given in full), the growth is 99.7% (inactive). The result for `O=C(NC1CCNCC1)c1[nH]ncc1NC(=O)c1c(Cl)cccc1Cl` reads -37.2% (active).

`O=C(O)/C=C(\c1nc2ccc([N+](=O)[O-])cc2[nH]1)c1cc(Cl)ccc1O`: the growth is -2.53% (active). Regarding `Clc1ccc(Cc2nnc3sc(-c4cccnc4)nn23)cc1`, the growth is 94.2% (inactive). Turning to `Clc1ccc(-c2cn3cc(Cc4ccc(Cl)c(Cl)c4)sc3n2)cc1`, the growth is 80.5% (inactive). For `O=C(O)CCCc1cnc2c3sccc3nc(SCc3c(Cl)cccc3Cl)n12` the value was 60.9% (inactive); for `CN1Cn2c(ccc2C(F)(F)F)C(=O)CS1(=O)=O`, 115% (inactive). `CCCc1cc2c(=O)c(C(=O)OC)c[nH]c2cc1N(CC)CC`: the growth was 119% (inactive). For the compound `CO[C@@H]1[C@H](N(C)C(=O)c2ccccc2)C[C@@H]2O[C@]1(C)n1c3ccccc3c3c4c(c5c6ccccc6n2c5c31)C(=O)NC4=O`, the growth was -12.7% (active). Regarding `O=[N+]([O-])/C(=C\c1ccco1)c1ccccc1Cl`, the growth was 55.7% (inactive). Regarding `CCC(=O)Nc1cc2c(cc1Cl)-c1ccccc1C2`, the growth is 97.9% (inactive). For `O=C(CCCCCNC(=O)c1cc(=O)c(O)co1)Nc1ccccc1` the value was 108% (inactive); for `COc1cc(-c2nc3occn3c2-c2ccnc(NCCCNS(=O)(=O)c3ccccc3)n2)ccc1F`, 5.92% (active). With `Clc1cccc(Cc2cn3cc(-c4ccccc4)nc3s2)c1`, the growth was 44.3% (inactive). `COc1ccc(/C(C)=C(\c2ccc(Cl)cc2)c2ccc(OCCCN(C)C)cc2)cc1F`: the growth is 75.7% (inactive).

As to `CCOC(=O)N1CCc2c(sc3nc4nc[nH]n4c(=O)c23)C1`, the growth is 112% (inactive).

Values taken from PubChem BioAssay (NCI).
